Ten molecules from PubChem BioAssay (EPA / NIEHS) can be followed below.

Records with an inconclusive call do not appear. Some compounds were tested as several samples or in several runs, with calls that do not always agree. The source made the active and inactive calls. How the source made its calls: active means hit-call score of the fitted dose curve at least 0.9, where 1 is the maximum; inconclusive means response in the unintended direction; inactive means score below 0.9.

The subject of this test is frog Estrogen Receptor (ESR2), gene 100174814. The test can be described thus: ATG_frER2_XSP1: Attagene TRANS-FACTORIAL Multi-Species (XSP1) HepG2 Assay for frog Estrogen Receptor (ESR2) (AID 2283774). As to the method:
ATG_XSP1_multi-species_TRANS is a cell-based, multiplexed assay created by modifying the existing Attagene TRANS-FACTORIAL system to include a panel of nuclear receptors from some or all the following species: human (Homo sapiens), mouse (Mus musculus), frog (Xenopus laevis), zebrafish (Danio rerio), chicken (Gallus gallus), and turtle (Chrysemys picta). The ECOTOX-FACTORIAL format uses HepG2, a human liver cell line, with measurements taken at 24 hours after chemical dosing in a 24-well plate. Xsp1 included 3 nM 6-alpha-fluorotestosterone to partially stimulate the androgen receptor.ATG_frER2_XSP1 is one of 29 assay components measured or calculated from the ATG_XSP1_multi-species_TRANS assay. It is designed to make measurements of mRNA induction, a form of inducible reporter, as detected with fluorescence intensity signals by Reverse transcription polymerase chain reaction (RT-PCR) and Capillary electrophoresis technology.The assay endpoint ATG_frER2_XSP1 was analyzed in the positive analysis fitting direction relative to DMSO as the negative control and baseline of activity. Using a type of inducible reporter, measures of mRNA for gain-of-signal activity can be used to understand the reporter gene at the transcription factor-level as they relate to the gene ER. Furthermore, this assay endpoint can be referred to as a primary readout, because this assay has produced multiple assay endpoints where this one serves a reporter gene function. To generalize the intended target to other relatable targets, this assay endpoint is annotated to the nuclear receptor intended target family, where the subfamily is steroidal.
Human liver HepG2 cells are transiently transfected with multiple reporter transcription units (MRTUs) in 6-well plates using FuGene 6 reagent (Roche; 3 ml FuGene/1 mg DNA). The MRTU constructs are regulated by a cis-regulating element (promoter). […] A major difference between the CIS and TRANS system is that in CIS activities of endogenous TFs are measured, whereas the TRANS assay evaluates changes in activities of exogenous, chimeric NR-Gal4 proteins. […] At the end of 24 hour incubation, total RNA was isolated using TriZol reagent (Invitrogen). The isolated RNA is then reverse-transcribed using oligo(dT) primer and Mo-MLV reverse transcriptase (Invitrogen) with DNAse I (Ambion) treatment for 30 min. The one-tenth of the produced cDNA was amplified by PCR using Taq DNA polymerase (Invitrogen) and two reporter sequence-specific primers. The PCR products were fluorescently labeled by primer extension with 6-arboxyfluorescein (6-FAM) 5'-labeled reporter sequence-specific primer (2 min at 95 C, 20 s at 68 C and 10 min at 72 C) and these products were digested with 5U of HpaI (New England Biolabs) for 2h at 37 C. The fragments were purified using Qiaquick PCR columns (Qiagen), analyzed on an ABI 3130xL genetic analyzer (Applied Biosystems) with peak positions identified by using a set of X-rhodamine (ROX)-labeled MapMarker1000 molecular weight standards (BioVentures). The raw capillary electrophoresis data was processed using Attagraph software (Attagene).
With `CCCCC(CC)CN1C(=O)C2C3C=CC(C3)C2C1=O` (stereo unspecified), the AC50 – broadly, the concentration at which the activity in the assay is half-maximal – was 25400 nM (active).

`C=CCOC(Cn1ccnc1)c1ccc(Cl)cc1Cl` (stereo unspecified): the AC50 is 11600 nM (active). Take `CC(C)CCCCCCc1ccc(O)cc1`: the half-maximal activity concentration (AC50) is 752 nM (active).

Turning to `C#C[C@]1(O)CC[C@H]2[C@@H]3CCC4=CC(=O)CC[C@@H]4[C@H]3CC[C@@]21CC`, the AC50 is 1000 nM (active) and the outcome was inactive. Take `CCCCC(CC)COC(=O)c1ccccc1C(=O)O` (stereo unspecified): the AC50 was 61800 nM (active).

As to `CC(=O)S[C@@H]1CC2=CC(=O)CC[C@]2(C)[C@H]2CC[C@@]3(C)[C@@H](CC[C@@]34CCC(=O)O4)[C@H]12`, the AC50 was 48600 nM (active).

Consider `O=C(c1ccc(O)cc1O)c1ccc(O)cc1O`, for which the AC50 was 519 nM (active).

Regarding `Oc1ccc(C(c2ccc(O)cc2)C(Cl)(Cl)Cl)cc1`, the AC50 was 34.2 nM (active). For the molecule `CC(C)(c1ccc(O)cc1)c1ccc(O)cc1`, the AC50 was 374 nM (active). Regarding `CC1(C)C(C=C(Cl)Cl)C1C(=O)OCc1cccc(Oc2ccccc2)c1` (stereo unspecified), the AC50 is 2790 nM (active).
